Screening data deposited in PubChem by Buhrlage Lab, Dana-Farber Cancer Institute and Novartis Institutes for BioMedical Research (Cambridge, Mass).
Rows were chosen to be rich in hits. Some 11% of all compounds tested hit in one or more screens of this group.
USP17 inh: inhibitors of human USP17 deubiquitinase. A8MUK1. purified USP17, Ub-rhodamine cleavage fluorescence, 3 h. inhibition, % at 50 µM. 6.5% of 47,000 active. AID 1645855
USP30 block: inhibitors of human USP30 deubiquitinase; purified USP30, Ub-rhodamine cleavage fluorescence; inhibition, % at 25 µM; 5.3% of 47,000 active; AID 1645860
OTUD3 block: blocks human OTUD3 ubiquitin-rhodamine cleavage; purified OTUD3, Ub-rhodamine fluorescence, 2 h; inhibition, % at 25 µM; 0.7% of 47,000 active; AID 1645858
Target sequence (Q5T2D3 whole entry, looked up): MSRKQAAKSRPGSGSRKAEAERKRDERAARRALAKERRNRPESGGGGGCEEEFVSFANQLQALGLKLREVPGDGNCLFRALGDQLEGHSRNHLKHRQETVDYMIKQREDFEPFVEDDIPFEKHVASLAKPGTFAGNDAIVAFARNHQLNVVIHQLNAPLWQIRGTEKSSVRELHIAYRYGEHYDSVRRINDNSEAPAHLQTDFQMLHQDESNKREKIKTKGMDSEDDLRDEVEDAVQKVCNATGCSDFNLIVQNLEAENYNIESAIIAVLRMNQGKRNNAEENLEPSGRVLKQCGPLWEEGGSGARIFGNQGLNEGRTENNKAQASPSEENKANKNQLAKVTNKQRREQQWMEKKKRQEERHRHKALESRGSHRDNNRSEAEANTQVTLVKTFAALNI
USP28 block: human USP28 deubiquitinase inhibition. Q96RU2. purified USP28, Ub-rhodamine cleavage fluorescence, 30 min. inhibition, % at 25 µM. 3% of 47,000 active. AID 1645857
Of the large screens only hits and unclear results are named; the others gave an inactive call. No stated cut-off is given here; in the data, active means inhibition above about 30%; inactive means the rest.

Cc1noc(-c2ccc3nnc(CC(=O)Nc4ccc(F)cc4)n3c2)n1	none
CN(C)[C@@H]1[C@@H](O)[C@H](Oc2cccc(F)c2)C[C@H]1NC(=O)c1cocn1	none
O=C(c1ccc[nH]1)N1CC[C@@H]2Oc3ccccc3S(=O)(=O)N(CC3CC3)[C@H]2CC1	none
Cn1c(CCN2CCN(c3ccc(F)cc3)CC2)nc2cc(NC(=O)c3ccc(Cl)cc3)ccc21	USP17 inh 33.1, USP30 block 35.7
Cc1ccc(-n2nc(C)c3c(C)cc(C(=O)NCc4cccs4)nc32)cc1	USP17 inh 31, USP30 block 46
O=c1ccn(-c2ccccc2)nc1-c1nc(-c2ccc(Br)cc2)no1	USP17 inh 36.6
Cc1c(C)n2c3c(=O)n(CC(=O)c4ccccc4)c(=O)n(C)c3nc2n1C(C)C	none
Cc1ccccc1C(=O)N1CCCC(c2[nH]ncc2S(C)(=O)=O)C1 (configuration not stated)	none
c1ccc(OC2C[C@@H]3CN(Cc4nccs4)C[C@@H]3C2)cc1 (some centres not stated)	none
CCCN(CC(=O)Nc1ccccc1C)CC(=O)Nc1cccc2ccccc12	USP30 block 37
COc1cc(=O)c(C(=O)Nc2ccccc2)nn1-c1cccc(F)c1	none
Cc1cc(NC(=O)Cn2c(=O)n(CC3CCC(C(=O)NCCc4ccccc4)CC3)c(=O)c3ccccc32)n[nH]1 (configuration not stated)	USP17 inh 58.1, USP30 block 45.0, OTUD3 block 36.1
Cc1noc(CN2CCC(C3CCCCCN3C(=O)Nc3ccccc3)CC2)n1 (configuration not stated)	none
O=C(Nc1ccc2c(c1)CCC2)c1sc2cc(Cl)ccc2c1Cl	none
Cn1c(SCC(=O)NCc2ccccc2)nnc1-c1cc2ccccc2o1	none
CCCCNC(=O)CSc1nnc(-c2cc3ccccc3n2C)o1	USP17 inh 56, USP30 block 72, OTUD3 block 31
COc1ccc(NC(=O)CN2C(=O)c3ccccc3Sc3ccc(C(=O)N4CCCC4)cc32)cc1OC	USP17 inh 55.0
COc1ccc(CC(=O)N2CCc3cc(-c4noc(C)n4)ccc32)cc1	USP28 block 33
O=C(c1scc2c1CCCC2)N1CCN(c2ccccc2O)CC1	none
CC(C)CCNC(=O)c1ccc2c(=O)nc3c(-c4ccccc4F)n[nH]n3c2c1	none
CCCS(=O)(=O)N1CCc2ccc(NC(=O)c3ccccc3)cc2C1	none
Cc1cn2nnc(C(=O)Nc3ccc(OC(F)(F)F)cc3)c2c(=O)[nH]1	USP17 inh 50.6, USP30 block 53.7
Cc1ccc(S(=O)(=O)Nc2ccc3[nH]cc(Cl)c3c2)cc1	USP17 inh 48.9, USP30 block 38.5, USP28 block 44.3
Cc1ccccc1Cn1ccc(NC(=O)c2noc(C)c2[N+](=O)[O-])n1	USP28 block 75.0
COc1cccc(N2C(=O)c3cccnc3C2Nc2ccc(C)cc2)c1 (configuration not stated)	none
Cc1ccc2c(c1)N(C(=O)CCC(=O)Nc1ccccc1Cl)CCO2	none
O=C(COc1ccc(F)cc1)Nc1cc(F)c2nc(N3CCOCC3)ccc2c1	USP17 inh 51
Clc1ccc2nc(COc3ccccc3Cc3ccccc3)[nH]c2c1	USP17 inh 31
Cc1cc(Br)c(C(C)C)c(Br)c1OC(=O)c1ccco1	USP28 block 47.8
O=C(Nc1cnc(N2CCOCC2)nc1)c1cccc(Cl)c1	none
Cc1ccc(NC(=O)Cn2c(=O)n(CC(=O)NCCc3ccccc3)c(=O)c3sccc32)cc1C	USP30 block 47
Cc1ccccc1S(=O)(=O)N1CCC2(CC1)CCn1c(-c3cnn(C)c3)cnc12	none
CCOc1cc(=O)c(C(=O)Nc2ccc(C#N)cc2)nn1-c1ccccc1	none
O=C1COC2(CCNCC2)CN1Cc1ccc(Cl)cc1	none
O=C(CCc1nnc2n(Cc3ccc(F)cc3)c(=O)c3ccccc3n12)N1CCN(c2ccccn2)CC1	USP30 block 53
CCOC(=O)N1C(=O)C2COCCN2C(=O)c2ccccc21 (configuration not stated)	none
O=C(c1ccc2c(=O)n3c(nc2c1)CCCC3)N1CCC2(CC1)OCCO2	USP30 block 31
O=S1(=O)CCN(CC2CCCO2)c2c(Oc3ccc(F)cc3)nc(F)c(Cl)c21 (configuration not stated)	USP17 inh 34
Cc1ccc(N2C(=O)N(CC(=O)Nc3ccc4c(c3)OCCO4)C(=O)C2C)cc1 (configuration not stated)	none
CC(OC(=O)CNC(=O)c1ccc(Br)cc1)C(=O)Nc1ccc2c(c1)OCCO2 (configuration not stated)	USP17 inh 66
Cc1c(OCC(=O)Nc2nc3ccccc3[nH]2)ccc2c3c(c(=O)oc12)CCC3	USP17 inh 37.1, USP30 block 51.6
Cc1ccc(-n2nnc(C(=O)NC(C)C)c2C2CC2)cc1	none
COc1ccccc1C(=O)Nc1cc(-c2ccc(F)c(F)c2)no1	USP17 inh 33.4, USP30 block 44.0
Cc1nc(-c2ccc(NC(=O)c3ccc(Cl)cc3)cc2)cs1	none
COc1cnc(-c2ccccn2)nc1Sc1ccc(C)cc1	USP30 block 60
O=C(Cn1ccc2ccc(N3CCOCC3)nc21)NCc1ccc(F)cc1F	none
O=C(c1cscn1)N1CCC2(CN(CC(c3ccccc3)c3ccccc3)C2)C1	none
Cc1cc(N)n(-c2nc3ccccc3n2Cc2c(F)cccc2Cl)n1	none
O=C1CC(c2ccc(F)cc2)Cc2nc(N3CCc4ccccc4C3)ncc21 (configuration not stated)	none
CC(NC(=O)c1ccc(O)cc1)c1ccc(-n2ccnc2)cc1 (configuration not stated)	none
CC(C)c1ccc(CNC(=O)c2nc3ccccc3[nH]2)cc1	USP17 inh 50
O=C(CSc1nc2ncc(Cl)cc2[nH]1)Nc1ccc(OCc2ccccc2)cc1	USP17 inh 38
COc1ccc2nc(NC(=O)C3c4ccccc4C(=O)N(C)C3c3cccs3)sc2c1 (configuration not stated)	none
Cc1ccc(S(=O)(=O)N2CCc3ccc(NC(=O)Nc4cccc(C)c4)cc32)cc1	none
COc1ccc(-c2csc(-c3cc4c([nH]c3=O)CC(c3ccco3)CC4=O)n2)cc1 (configuration not stated)	none
Cc1ccc(CNS(=O)(=O)c2cc3[nH]c4c(c3cc2C)C(=O)CCC4)cc1	USP28 block 43.6
COc1ccccc1CN(C(=O)c1ccco1)C(C(=O)NC1CCCC1)c1ccc(Cl)cc1 (configuration not stated)	USP30 block 48
CCOC(=O)N1CCC(NC(=O)c2cn(-c3ccccc3Cl)nn2)CC1	none
CCOc1ccc(/C=C/C(=O)Nc2nnc(C)s2)cc1	USP17 inh 31
Cc1ccc(S(=O)(=O)Nc2ccc(S(=O)(=O)Nc3ccc(F)cc3)cc2)cc1	none
COc1cc(NC(=O)c2ccc3c(c2)OCO3)ccc1-c1cc2ccccc2oc1=O	USP17 inh 47.3, OTUD3 block 54.6, USP28 block 43.2
